Shiga toxin inh: A qHTS for Small Molecule Inhibitors of Shiga Toxin | Vero cells, Shiga toxin protein synthesis inhibition reporter | inhibition, % at 38.7 µM | 290,000 compounds, 9.2% hits; in the data active = inhibition mostly above about 28%, no sharp cut-off; inactive = mostly below about 43%
Giardia FBPA inh: qHTS Assay for Inhibitors of Fructose-1,6-bisphosphate Aldolase from Giardia Lamblia | A8B2U2 | purified Giardia FBPA | Potency, µM (top dose mostly 59.6 µM), most hits filed as inhibitors | 290,000 compounds, 0.71% hits; also: nearly all actives have a fitted effect of over 55% in size
Target sequence (A8B2U2 whole entry, looked up): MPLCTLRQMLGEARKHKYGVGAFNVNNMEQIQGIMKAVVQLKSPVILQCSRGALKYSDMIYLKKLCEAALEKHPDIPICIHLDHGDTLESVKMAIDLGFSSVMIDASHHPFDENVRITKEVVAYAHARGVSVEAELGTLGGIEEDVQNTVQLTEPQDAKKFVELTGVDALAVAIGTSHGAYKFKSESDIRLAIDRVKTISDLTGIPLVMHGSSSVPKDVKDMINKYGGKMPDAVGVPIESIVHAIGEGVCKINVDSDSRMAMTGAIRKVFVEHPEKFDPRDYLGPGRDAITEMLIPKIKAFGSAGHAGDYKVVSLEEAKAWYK
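40 nM FBPA preincubated 10 min at RT with compound (up to 57.5 uM final), then substrate plus GAPDH/TPI/NAD/arsenate coupling and diaphorase/resazurin added. Fluorescence read after 20 min at RT, 525/598 nm.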
Cycloheximide cs: Cycloheximide Counterscreen for Small Molecule Inhibitors of Shiga Toxin | AID 2314, 2010 | 300,000 compounds, 12% hits | cell reporter, cycloheximide protein synthesis inhibition counterscreen | max response, %; in the data active = max response mostly above about 13%, no sharp cut-off; inactive = mostly below about 14%; also: read at 38.3 µM for the half of the compounds with a filed dose
LmPK inh: qHTS Assay for Inhibitors of Leishmania Mexicana Pyruvate Kinase (LmPK); purified LmPK, Kinase-Glo ATP luminescence, 1 h; 290,000 compounds, 0.37% hits; Potency, µM (series often up to 57.5 µM), hits mostly inhibitors; AID 1721, 2009
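Pyruvate kinase activity monitored as ATP production (luciferase luminescence). Conditions: 0.1 nM enzyme, 0.5 mM PEP, 0.1 mM ADP, 1 h, RT; normalized against uninhibited and no-enzyme wells.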
NS1 inh: qHTS Assay for Inhibitors of Influenza NS1 Protein Function. 270,000 compounds, 0.4% hits. AID 2326, 2010. Potency, µM (doses to about 46.1 µM); calls by dose curve; also: actives are rising curves; nearly all actives have a fitted effect of over 50% in size
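OD600 was taken as the measure of yeast growth restored by compound in an NS1-expressing S. cerevisiae strain. Cells had been washed out of glucose medium and diluted 1:100 into galactose -URA medium, pH 6.0.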
Of the large screens only hits and unclear results are named; the others gave an inactive call. The list is not random: actives were taken first. Their share in the collection is about 14%. Unless noted, calls follow the shape of the dose curve; as a rule, active = well fitted curve in the direction sought with a large enough effect; inconclusive = small, poorly fitted or top-dose-only effect, or another doubt; inactive = no such curve, though single readings can be large; an effect the other way counts as inactive or inconclusive.

CCCCC(=O)Nc1ccc(C(=O)NCCc2ccc(S(N)(=O)=O)cc2)cc1	none
O=C(CSc1ncn[nH]1)c1ccc2c(c1)OCCO2	Shiga toxin inh active, Giardia FBPA inh inconclusive, Cycloheximide cs 18.1
CCOc1ccc(/C(O)=C2/C(=O)C(=O)N(CCCn3ccnc3)C2c2cccs2)cc1Cl (centres undefined)	Shiga toxin inh 63.1, Cycloheximide cs 46.7
COc1cc(C(=O)Nc2ccc(O)cc2)ccc1OC(C)=O	LmPK inh inconclusive
COc1ccc(-c2noc(CCC(=O)NC3CCCCC3)n2)cc1	none
CCN(CC)c1ccc2cc(C(=O)Nc3ccccn3)c(=O)oc2c1	Shiga toxin inh 63, Cycloheximide cs 79
COc1cccc(NC(=O)NCCc2ccc(Cl)cc2)c1	Cycloheximide cs 24.3
CCOc1ccc(C(=O)N2CCc3ccccc32)cc1	Shiga toxin inh 64.0, Cycloheximide cs 44.5
COCC(C)NC(C(=O)Nc1ccc(C)c(Cl)c1)c1ccccc1 (centres undefined)	none
O=c1[nH]n(CC2COC3(CCCCC3)O2)c(=O)c2ccccc12 (centres undefined)	Shiga toxin inh 43, Cycloheximide cs 33
CCN1CCN(Cc2ccc(OCc3ccccc3)cc2)CC1	Shiga toxin inh active, Cycloheximide cs 50.1
O=C(N/N=C/c1cccs1)c1cc(-c2ccc3ccccc3c2)n[nH]1	Shiga toxin inh 54.1, Cycloheximide cs 39.2
Clc1ccc(-c2nnc(-c3cccc4ccccc34)o2)cc1Cl	none
C[C@@H](NC(=O)c1coc(=O)c(Br)c1)c1ccccc1	Cycloheximide cs 20.2
Cc1ccc(C(OC(=O)c2ccco2)C(=O)NC(C)(C)C)cc1 (centres undefined)	none
CCCC(=O)NNC(=O)c1ccoc1C	none
CC(C)=CCC/C(C)=C/CO/N=C1/C[C@@H](O)[C@@H](O)[C@@H]2[C@@H]3C(=O)N(C[C@@H]4CCCO4)C(=O)[C@H]3CC[C@@H]12	none (no result: Shiga toxin inh, Cycloheximide cs, LmPK inh, NS1 inh)
O=C(NCCC1=CCCCC1)c1cnc2n(c1=O)CCS2	Shiga toxin inh 41, Cycloheximide cs 41
Cn1nnnc1SCC1=C(C(=O)O)N2C(=O)C(NC(=O)C3CC3c3ccccc3)C2SC1 (centres undefined)	Giardia FBPA inh inconclusive (no result: NS1 inh)
CC(C)(C)c1ccc(C(=O)N/N=C2\C3CN4CCN(C3)CC2(c2ccccc2)C4)cc1	none
COc1ccc(OC)c(/C=N/NC(=O)c2ccc(=O)[nH]n2)c1	none
O=C(Nc1ccccc1)N1CC[C@@]2(CCCN(C(=O)c3cccc(F)c3)C2)C1	none (no result: Shiga toxin inh, Cycloheximide cs, LmPK inh, NS1 inh)
COc1cc(NC(=O)C2CCCCC2)c(OC)cc1NC(=O)c1ccco1	none
Cc1cc(NC(=O)c2noc3c2CCCCC3)no1	Shiga toxin inh 130, Cycloheximide cs 29
CC(=O)N1CCCc2cc(S(=O)(=O)CCC(=O)Nc3cccc(C)c3C)ccc21	none
CC(=NCc1cccc(Cl)c1)c1nc(-c2ccco2)oc1O	Shiga toxin inh 49, Cycloheximide cs 23
COC(=O)c1nnc(N[C@@H](Cc2c[nH]c3ccccc23)C(=O)OC)nc1C(=O)OC	none (no result: Shiga toxin inh, Cycloheximide cs, LmPK inh, NS1 inh)
O=C1c2ccccc2[C@@H]([C@@H]2c3ccccc3C(=O)c3cc(Br)ccc32)c2ccc(Br)cc21	none (no result: Shiga toxin inh, Giardia FBPA inh, Cycloheximide cs, LmPK inh)
COc1ccc(N2CC(C(=O)N3CCN(c4ccccc4OC)CC3)CC2=O)cc1 (centres undefined)	none (no result: Giardia FBPA inh)
COc1ccc2[nH]c3c(=O)n(CCCCC(=O)N4CCCC4)c(=S)[nH]c3c2c1	LmPK inh 2µM, NS1 inh inconclusive
CC(=C/c1ccc(C(C)C)cc1)/C=N/NC(=O)c1ccncc1	Shiga toxin inh 84.1, Cycloheximide cs 35.5
Clc1cc(Cl)c2nc(N3CCOCC3)sc2c1	Shiga toxin inh 51.2, Cycloheximide cs 31.0
CCN1/C(=C/c2ccc3ccccc3[n+]2CC)C=Cc2ccccc21	LmPK inh 14µM
CN(C)S(=O)(=O)N1CCc2ccc(NC(=O)c3ccc(C(F)(F)F)cc3)cc2C1	Cycloheximide cs 27 (no result: Shiga toxin inh)
COCCN(C(=O)Cc1cccs1)C(C(=O)NC1CCCC1)c1cc(OC)c(OC)c(OC)c1 (centres undefined)	Shiga toxin inh 111, Cycloheximide cs 49
O=C(CC12CC3CC(CC(C3)C1)C2)Nc1c(F)cccc1F	none
CCC(C)NC(=O)CSc1nnc(-c2ccoc2C)n1CC1CCCO1 (centres undefined)	none
Cc1cc(C)nc(N/N=C/C(Cl)=C/c2ccccc2)n1	Shiga toxin inh 49.7, Cycloheximide cs 29.8
O=C(NNc1nc2c(F)cccc2s1)c1cc(=O)c2ccccc2o1	none
O=C(Cc1ccc(Br)cc1)c1ccc(O)cc1O	Shiga toxin inh 185.6, Cycloheximide cs 48.9
C/C(=N\NC(=O)c1cccc(N/N=C(\C)c2cc(O)ccc2O)c1)c1cc(O)ccc1O	Shiga toxin inh 88, Cycloheximide cs 32
CC(C)(C)c1ccc(CSc2nc(N)cc(=O)[nH]2)cc1	Shiga toxin inh 41, Cycloheximide cs 39
COCCNC(=S)N(CCc1c(C)[nH]c2ccc(F)cc12)Cc1ccco1	none
COc1ccc(-n2ncc(Cl)c(Cl)c2=O)cc1	none (no result: NS1 inh)
CC1CCCN(C(=O)CSc2cnc3ccccc3n2)C1 (centres undefined)	Shiga toxin inh 111.1, Cycloheximide cs 58.2
Cc1ccc(C(=O)NC2CCSC2=O)cc1 (centres undefined)	none
C[C@H]1CCC(=O)N([C@H](COc2ccccc2)Cc2ccccc2)CC1	none
Clc1ccc2sc(C3CCNCC3)nc2c1	Shiga toxin inh 56, Cycloheximide cs 36
CC(=O)c1ccc(NC(=O)COC(=O)c2ccccc2Sc2ccccc2C#N)cc1	Cycloheximide cs 15.2
CC[C@H]1CC[C@H]2[C@@H]3CC=C4C[C@H](OC(C)=O)[C@@H](N)C[C@@]4(C)[C@H]3CC[C@@]12C	none (no result: Shiga toxin inh, Giardia FBPA inh, Cycloheximide cs, LmPK inh)
O=C(Cn1cnc2ccccc2c1=O)N1CCOCC1	none
c1ccc2nc3c(cc2c1)CCCCCC3	none
CC(NC(=O)C(=O)NN=C1CCCCCCC1)c1ccccc1 (centres undefined)	none
CCN(CC(=O)NC1CCCC1)S(=O)(=O)c1ccc(Br)cc1	none (no result: Giardia FBPA inh)
CC(O)C(=O)N/N=C/c1ccccc1C(=O)O (centres undefined)	none
O=C(NNC(=S)Nc1ccc(OC(F)F)cc1)c1cc2c(s1)CCCC2	Cycloheximide cs 14
COc1ccc2c(c1)CC/C(=C\c1ccc(OC)c(Cn3cccn3)c1)C2=O	none
COc1ccc(C)cc1S(=O)(=O)N1CCCCCC1	none
O=C(COc1cccc2cccnc12)Nc1ccccc1	Cycloheximide cs 34 (no result: NS1 inh)
Cc1ccc2cn[nH]c2c1NC(N)=S	Shiga toxin inh 48.5 (no result: NS1 inh)
O=C(/C=C/c1ccco1)NCCCN1CCN(CCCNC(=O)/C=C/c2ccco2)CC1	none
CC1(C)Cc2nc3sc4c(NCCO)ncnc4c3cc2CS1	Cycloheximide cs 20
O=S(=O)(Nc1ccc(-c2cn3c(n2)SCC3)cc1)c1cccs1	none (no result: NS1 inh)
O=C(NC(=S)NCC1CCCO1)c1ccc(Cl)cc1 (centres undefined)	Shiga toxin inh 41, Cycloheximide cs 29
Cc1ccc(-c2[nH]ncc2C(=O)c2cccc(F)c2)c(O)c1	Cycloheximide cs 8.5
COc1cccc(Nc2nnc(SCN3C(=O)c4ccccc4C3=O)s2)c1	none
CCCCOc1ccc(OCCNC(=O)c2ccco2)cc1	Shiga toxin inh 57.5

Screens from PubChem BioAssay.
